# Measurements from PubChem BioAssay (NCATS).
# Results filed as inconclusive are left out. Where a call stands in place of a potency, no number is given. Values without a mark were called inactive. Calls of active or inactive are those of the source. Calls follow the shape of the dose curve; as a rule, active = well fitted curve in the direction sought with a large enough effect; inconclusive = small, poorly fitted or top-dose-only effect, or another doubt; inactive = no such curve, though single readings can be large; an effect the other way counts as inactive or inconclusive.
# Assays:
# HEK293 = assay: Cytotoxic Profiling of Annotated Libraries Using Quantitative High-Throughput Screening (AID 1296008); details: Five cell lines viability, CellTiter-Glo ATP luminescence, 48-72 h; max response: hits give low values; also: nearly all actives have a fitted effect of over 60% in size
# How it was run: (§1)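 Compounds were pin-transferred onto cells and incubated 48 or 72 hr at 37 degree Celsius, 95% humidity. CellTiter-Glo was added, plates sat 10 min at room temperature, then ATP-coupled luminescence was imaged as the viability read-out.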
# C33A = assay: Primary qHTS to identify gynecologic anti-cancer compounds using libraries of approved drugs and bioactive compounds (AID 1345084); details: Gynecologic cancer cell panel viability, ATPlite luminescence, 48 h; series mostly up to 57.5 µM; also: nearly all actives have a fitted effect of over 55% in size
# How it was run: (§2)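 Cell viability after 48 h drug treatment, ATPlite luminescence readout; five doses.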
# CAOV3 = assay: as above; details: Gynecologic cancer cell panel viability, ATPlite luminescence, 48 h; series mostly up to 57.5 µM
# How it was run: as §2
# CASKI = assay: as above; details: Gynecologic cancer cell panel viability, ATPlite luminescence, 48 h; series mostly up to 57.5 µM
# How it was run: as §2
# Es-2 = assay: as above; details: Gynecologic cancer cell panel viability, ATPlite luminescence, 48 h; series mostly up to 57.5 µM
# How it was run: as §2
# HeLa = assay: as above; details: Gynecologic cancer cell panel viability, ATPlite luminescence, 48 h; series mostly up to 57.5 µM
# How it was run: as §2
# JEG-3 = assay: as above; details: Gynecologic cancer cell panel viability, ATPlite luminescence, 48 h; series mostly up to 57.5 µM
# How it was run: as §2
# OV90 = assay: as above; details: Gynecologic cancer cell panel viability, ATPlite luminescence, 48 h; series mostly up to 57.5 µM
# How it was run: as §2
# NIH3T3 = assay: Cytotoxic Profiling of Annotated Libraries Using Quantitative High-Throughput Screening (AID 1296008); details: Five cell lines viability, CellTiter-Glo ATP luminescence, 48-72 h; max response: hits give low values; also: nearly all actives have a fitted effect of over 60% in size
# How it was run: as §1
# Hek293T = assay: Primary qHTS to identify gynecologic anti-cancer compounds using libraries of approved drugs and bioactive compounds (AID 1345084); details: Gynecologic cancer cell panel viability, ATPlite luminescence, 48 h, control line for the selectivity index; series mostly up to 57.5 µM; also: nearly all actives have a fitted effect of over 55% in size
# How it was run: as §2
# HaCat = assay: Cytotoxic Profiling of Annotated Libraries Using Quantitative High-Throughput Screening (AID 1296008); details: Five cell lines viability, CellTiter-Glo ATP luminescence, 48-72 h; max response: hits give low values; also: nearly all actives have a fitted effect of over 60% in size
# How it was run: as §1
# Potency is read from the fitted curve at half-maximal effect.
compound,measurement,setting,value
Cn1ncc(Cl)c1-c1cc(C(=O)N[C@H](CN)Cc2ccc(F)c(F)c2)oc1Cl,Potency,HEK293,0.366 µM (active)
same,Potency,C33A,2.24 µM (active)
same,Potency,CAOV3,inactive
same,Potency,CASKI,3.98 µM (active)
same,Potency,Es-2,inactive
same,Potency,HeLa,inactive
same,Potency,JEG-3,inactive
same,Potency,OV90,14.1 µM (active)
CC(C)(C)Oc1ccc(OCC2Cc3ccccc3CN2C(=O)c2cccc3ccccc23)cc1 (centres undefined),Potency,HEK293,13 µM (active)
same,max response,NIH3T3,-2.51%
same,Potency,C33A,inactive
same,Potency,CAOV3,inactive
same,Potency,CASKI,inactive
same,Potency,Es-2,inactive
same,Potency,HeLa,inactive
same,Potency,Hek293T,inactive
same,Potency,JEG-3,inactive
same,Potency,OV90,inactive
CCC1C(=O)N(C)c2cnc(Nc3ccc(C(=O)NC4CCN(C)CC4)cc3OC)nc2N1C1CCCC1 (centres undefined),max response,HEK293,-124%
same,Potency,NIH3T3,7.31 µM (active)
same,Potency,C33A,20 µM (active)
same,Potency,CASKI,3.98 µM (active)
same,Potency,JEG-3,28.2 µM (active)
C=C1CC2OC(=O)C(COC)C2C(OC(=O)/C(C)=C\C)CC2(C)OC1=CC2=O (centres undefined),Potency,HEK293,4.53 µM (active)
same,max response,HaCat,-10.4%
same,Potency,CAOV3,inactive
same,Potency,CASKI,inactive
same,Potency,HeLa,inactive
same,Potency,JEG-3,inactive
same,Potency,OV90,inactive
Oc1cccc(C2NC(=S)Nc3cccc(F)c32)c1 (centres undefined),Potency,HEK293,5.8 µM (active)
same,Potency,HaCat,6.51 µM (active)
same,Potency,JEG-3,22.4 µM (active)
same,Potency,OV90,inactive
C=C(NC(=O)C(=C)NC(=O)c1csc(C2=NC3c4csc(n4)C4NC(=O)c5csc(n5)C(C(C)(O)C(C)O)NC(=O)C5CSC(=N5)/C(=C/C)NC(=O)C(C(C)O)NC(=O)c5csc(n5)C3(CC2)NC(=O)C(C)NC(=O)C(=C)NC(=O)C(C)NC(=O)C(C(C)CC)NC2C=Cc3c(C(C)O)cc(nc3C2O)C(=O)OC4C)n1)C(N)=O (centres undefined),Potency,HEK293,1.16 µM (active)
same,Potency,NIH3T3,4.61 µM (active)
same,Potency,CAOV3,25.1 µM (active)
same,Potency,HeLa,inactive
same,Potency,Hek293T,17.8 µM (active)
same,Potency,OV90,inactive
CC(OC1OCCN(Cc2n[nH]c(=O)[nH]2)C1c1ccc(F)cc1)c1cc(C(F)(F)F)cc(C(F)(F)F)c1 (centres undefined),Potency,HEK293,11.6 µM (active)
same,Potency,C33A,inactive
same,Potency,CAOV3,inactive
same,Potency,CASKI,inactive
same,Potency,Es-2,inactive
same,Potency,HeLa,inactive
same,Potency,Hek293T,inactive
same,Potency,JEG-3,inactive
same,Potency,OV90,inactive
Cc1ccc(O)cc1Nc1ccnc(Nc2cccc(C(N)=O)c2)n1,Potency,HEK293,14.6 µM (active)
same,Potency,NIH3T3,2.31 µM (active)
same,Potency,C33A,inactive
same,Potency,CAOV3,inactive
same,Potency,JEG-3,inactive
O=S(=O)(NCc1cccc2ccccc12)c1cc(Cl)c(Oc2cccc(N3CCNCC3)c2)s1,Potency,HEK293,10.3 µM (active)
same,Potency,NIH3T3,14.6 µM (active)
same,Potency,C33A,inactive
same,Potency,CASKI,inactive
same,Potency,HeLa,inactive
same,Potency,JEG-3,inactive
same,Potency,OV90,inactive
C=C1C(=O)OC2/C=C(/C)C3=CC(=O)C(C)(CC(OC(=O)/C(C)=C/COC(C)=O)C12)O3 (centres undefined),Potency,HEK293,2 µM (active)
same,Potency,NIH3T3,3.99 µM (active)
same,Potency,Es-2,7.08 µM (active)
same,Potency,HeLa,inactive
same,Potency,OV90,inactive
CN(C)Cc1ccc(-c2cnn3c(-c4cccc(NC(=O)c5cccc(C(F)(F)F)c5)c4)ccnc23)cc1,Potency,HEK293,7.31 µM (active)
same,Potency,NIH3T3,16.4 µM (active)
same,Potency,Es-2,inactive
same,Potency,HeLa,inactive
Cc1cn(CCN2CCN(c3ccccc3-c3cc(C#N)cc(C(=O)NCCCN4CCCC4)c3)CC2)c2ccccc12,Potency,HEK293,14.8 µM (active)
same,Potency,NIH3T3,16.6 µM (active)
same,Potency,C33A,inactive
same,Potency,CASKI,inactive
same,Potency,Es-2,inactive
same,Potency,HeLa,inactive
same,Potency,Hek293T,inactive
same,Potency,JEG-3,inactive
C=C1C(=O)O[C@@H]2C3=C(C)CCC[C@]3(C)CC[C@@]12O,Potency,HEK293,8.2 µM (active)
same,Potency,NIH3T3,14.6 µM (active)
same,Potency,HeLa,inactive
same,Potency,JEG-3,inactive
Cc1ccc(C)c(-c2cc(C(F)(F)F)nn2-c2ccc(S(N)(=O)=O)cc2)c1,Potency,HEK293,5.17 µM (active)
same,max response,HaCat,3.66%
same,Potency,CASKI,inactive
same,Potency,HeLa,31.6 µM (active)
Fc1ccc(-n2cc(CCCCN3CCC4(CC3)OCc3ccccc34)c3ccccc32)cc1,Potency,HEK293,18.4 µM (active)
same,Potency,NIH3T3,16.4 µM (active)
same,Potency,CASKI,inactive
same,Potency,Es-2,inactive
same,Potency,HeLa,inactive
same,Potency,Hek293T,inactive
same,Potency,JEG-3,inactive
Oc1ccc(-c2cnc3ccc(NCc4ccco4)nn23)cc1,Potency,HEK293,20.6 µM (active)
same,Potency,HaCat,7.31 µM (active)
same,Potency,JEG-3,inactive
same,Potency,OV90,inactive
C=C(C=O)[C@]1(O)C[C@@]2(C)C(=CC1=O)C=C[C@H](OC(=O)/C=C/C=C/[C@H](C)CC)[C@@H]2C,Potency,HEK293,3.99 µM (active)
same,Potency,CASKI,inactive
same,Potency,Es-2,inactive
same,Potency,HeLa,inactive
same,Potency,JEG-3,inactive
N#C/C(=C1\Nc2ccccc2S1)c1ccnc(NCCc2cccnc2)n1,Potency,HEK293,7.31 µM (active)
same,Potency,C33A,inactive
same,Potency,CAOV3,inactive
same,Potency,CASKI,inactive
same,Potency,JEG-3,inactive
same,Potency,OV90,inactive
C/C=C(\C)C(=O)O[C@H]1C=C(CO)C(=O)[C@H](OC(C)=O)[C@H]1C(C)C,Potency,HEK293,8.05 µM (active)
same,Potency,C33A,12.6 µM (active)
same,Potency,HeLa,inactive
same,Potency,OV90,inactive
Cc1c[nH]c2ncnc(N3CCC(CN)(C(=O)Nc4cccc(OC(=O)N(C)C)c4)CC3)c12,Potency,HEK293,3.66 µM (active)
same,Potency,CAOV3,inactive
same,Potency,CASKI,inactive
same,Potency,Es-2,inactive
same,Potency,HeLa,inactive
same,Potency,JEG-3,inactive
same,Potency,OV90,11.2 µM (active)
C=C1C(=O)OC2C(OC(=O)C=C(C)C)C(C)=C3C(=O)C=C(C)C3C(O)C12 (centres undefined),Potency,HEK293,6.4 µM (active)
same,Potency,CAOV3,11.2 µM (active)
same,Potency,CASKI,inactive
same,Potency,HeLa,inactive
N#Cc1cc(CN2CCC(Nc3ncnc4sc(Cl)cc34)CC2)ccc1F,Potency,HEK293,14.6 µM (active)
same,Potency,C33A,inactive
same,Potency,CAOV3,inactive
same,Potency,CASKI,inactive
same,Potency,HeLa,inactive
same,Potency,JEG-3,inactive
